# Experimental data from PubChem BioAssay (EPA / NIEHS).
# Values joined by “and” are separate entries in the source; they are usually repeats but may differ in a detail not shown here. Equal values may be shown once. Some compounds were tested as several samples or in several runs, with calls that do not always agree. Active and inactive are the calls of the source. Rule for the calls: active = hit-call score of the fitted dose curve at least 0.9, where 1 is the maximum; inactive = score below 0.9.
# Experiments:
# [1] = read-out: flavin-containing dimethylaniline monooxygenases 3 (FMO3), FMO3 (gene 2328); experiment: LTEA_HepaRG_FMO3: Life Technologies and Expression Analysis (LTEA) Assay for flavin-containing dimethylaniline monooxygenases 3 (FMO3) using HepaRG (AID 2283453); settings: mRNA level, 48 h; actives raise or lower the signal;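 for AC50: FMO3 transcript by TaqMan qRT-PCR normalized to ACTB GAPDH and POLR2A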
# Procedure, shortened: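 Eight-point concentration-response in serum-free HepaRG cultures (top 100 uM, 0.5% DMSO, 48 h). Read-out: FMO3 mRNA level normalized to three endogenous control genes, fitted bidirectionally versus vehicle.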
# [2] = read-out: Cytochrome P450 (CYP1A1), CYP1A1 (gene 1543); experiment: LTEA_HepaRG_CYP1A1: Life Technologies and Expression Analysis (LTEA) Assay for Cytochrome P450 (CYP1A1) using HepaRG (AID 2283454); settings: mRNA level, 48 h; actives raise or lower the signal
# Procedure, shortened: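 Differentiated human HepaRG cells, after 48 h plating, exposed in duplicate for 48 h in serum-free induction medium to 8 half-log concentrations up to 100 uM in 0.5% DMSO. CYP1A1 mRNA by qRT-PCR, normalized to ACTB/GAPDH/POLR2A; bidirectional fit versus DMSO.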
# [3] = read-out: CFLAR gene, CFLAR (gene 8837); experiment: LTEA_HepaRG_CFLAR: Life Technologies and Expression Analysis (LTEA) Assay for CFLAR gene using HepaRG (AID 2283455); settings: mRNA level, 48 h; actives raise or lower the signal
# Procedure, shortened: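 Gain- or loss-of-signal changes in CFLAR transcript were fitted bidirectionally relative to 0.5% DMSO. Cells (HepaRG, duplicate wells) were dosed for 48 h across eight half-log concentrations topping at 100 uM; quantitation by TaqMan qRT-PCR.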
# [4] = read-out: Forkhead box O1 (FOXO1), FOXO1 (gene 2308); experiment: LTEA_HepaRG_FOXO1: Life Technologies and Expression Analysis (LTEA) Assay for Forkhead box O1 (FOXO1) using HepaRG (AID 2283456); settings: mRNA level, 48 h; actives raise or lower the signal
# Procedure, shortened: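 Using one lot of HepaRG hepatic cells kept in 0.5% DMSO, the team applied test chemicals in duplicate, half-log dilutions from 100 uM, for 48 h. Expression, normalised to ACTB/GAPDH/POLR2A, was compared with vehicle in either direction.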
# [5] = read-out: growth arrest and DNA damage 45 (GADD45A), GADD45A (gene 1647); experiment: LTEA_HepaRG_GADD45A: Life Technologies and Expression Analysis (LTEA) Assay for growth arrest and DNA damage 45 (GADD45A) using HepaRG (AID 2283458); settings: mRNA level, 48 h; actives raise or lower the signal
# Procedure, shortened: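 HepaRG, 48 h exposure, 8 conc. (top 100 uM, half-log steps), 0.5% DMSO vehicle, duplicates. Read-out: qRT-PCR mRNA level, housekeeping-normalized (ACTB/GAPDH/POLR2A). Curves fit bidirectionally vs DMSO baseline.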
# [6] = read-out: Forkhead box O3 (FOXO3), FOXO3 (gene 2309); experiment: LTEA_HepaRG_FOXO3: Life Technologies and Expression Analysis (LTEA) Assay for Forkhead box O3 (FOXO3) using HepaRG (AID 2283459); settings: mRNA level, 48 h; actives raise or lower the signal
# Procedure, shortened: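 Gene-expression endpoint: FOXO3 transcript level by qRT-PCR in HepaRG cultures treated 48 h with chemicals up to 100 uM (half-log, 0.5% DMSO vehicle).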
# [7] = read-out: ABC Transporter (ABCB1), ABCB1 (gene 5243); experiment: LTEA_HepaRG_ABCB1: Life Technologies and Expression Analysis (LTEA) Assay for ABC Transporter (ABCB1) using HepaRG (AID 2283460); settings: mRNA level, 48 h; actives raise or lower the signal
# Procedure, shortened: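 Human liver HepaRG line treated 48 h with up to 100 uM compound (eight half-log points, 0.5% DMSO); ABCB1 mRNA change fitted bidirectionally against DMSO controls.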
# [8] = read-out: growth arrest and DNA damage 45 (GADD45B), GADD45B (gene 4616); experiment: LTEA_HepaRG_GADD45B: Life Technologies and Expression Analysis (LTEA) Assay for growth arrest and DNA damage 45 (GADD45B) using HepaRG (AID 2283461); settings: mRNA level, 48 h; actives raise or lower the signal
# Procedure, shortened: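 Differentiated human HepaRG cells in serum-free induction medium exposed 48 h in duplicate to eight concentrations, top 100 uM, half-log steps, 0.5% DMSO. GADD45B mRNA by TaqMan qRT-PCR, normalized to ACTB, GAPDH, POLR2A; bidirectional fit versus DMSO.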
# [9] = read-out: ABC Transporter (ABCC3), ABCC3 (gene 8714); experiment: LTEA_HepaRG_ABCC3: Life Technologies and Expression Analysis (LTEA) Assay for ABC Transporter (ABCC3) using HepaRG (AID 2283462); settings: mRNA level, 48 h; actives raise or lower the signal
# Procedure, shortened: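 Differentiated human HepaRG cells exposed 48 h in serum-free induction medium, 0.5% DMSO vehicle, 8-point half-log series to 100 uM in duplicate. ABCC3 mRNA by qRT-PCR, normalised to ACTB, GAPDH, POLR2A; bidirectional fit vs DMSO.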
# [10] = read-out: ABC Transporter (ABCB11), ABCB11 (gene 8647); experiment: LTEA_HepaRG_ABCB11: Life Technologies and Expression Analysis (LTEA) Assay for ABC Transporter (ABCB11) using HepaRG (AID 2283463); settings: mRNA level, 48 h; actives raise or lower the signal
# Procedure, shortened: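 Using HepaRG cultures held in 0.5% DMSO, chemicals were tested at half-log dilutions from 100 uM for 48 h. Induction or suppression of ABCB11 mRNA, normalized to ACTB, GAPDH and POLR2A, was fitted bidirectionally against vehicle.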
# [11] = read-out: ABC Transporter (ABCC2), ABCC2 (gene 1244); experiment: LTEA_HepaRG_ABCC2: Life Technologies and Expression Analysis (LTEA) Assay for ABC Transporter (ABCC2) using HepaRG (AID 2283464); settings: mRNA level, 48 h; actives raise or lower the signal
# Procedure, shortened: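 Differentiated HepaRG cells in serum-free induction medium exposed 48 h to eight half-log concentrations up to 100 uM, 0.5% DMSO, in duplicate. ABCC2 mRNA measured by qRT-PCR (TaqMan, Fluidigm), normalized to ACTB, GAPDH and POLR2A. Fitted in both directions against DMSO.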
# [12] = read-out: Broad substrate specificity ATP-binding cassette transporter ABCG2 (Homo sapiens) (UniProt Q9UNQ0); experiment: LTEA_HepaRG_ABCG2: Life Technologies and Expression Analysis (LTEA) Assay for ABC Transporter (ABCG2) using HepaRG (AID 2283465); settings: mRNA level, 48 h; actives raise or lower the signal
# Procedure, shortened: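 Gene expression of ABCG2 in HepaRG liver cells is quantified by qRT-PCR following 48 h exposure across an eight-point series topping at 100 uM. Values come from bidirectional fitting relative to DMSO vehicle.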
# [13] = read-out: ATP-citrate lyase (ACLY), ACLY (gene 47); experiment: LTEA_HepaRG_ACLY: Life Technologies and Expression Analysis (LTEA) Assay for ATP-citrate lyase (ACLY) using HepaRG (AID 2283466); settings: mRNA level, 48 h; actives raise or lower the signal
# Procedure, shortened: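 ACLY expression changes in human HepaRG liver cells are quantified by qRT-PCR after 48 h exposure to test chemicals (maximum 100 uM, half-log steps). Values are fitted in both directions relative to 0.5% DMSO vehicle.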
# [14] = read-out: Alkaline Phosphatase, Placental (ALPP) gene, ALPP (gene 250); experiment: LTEA_HepaRG_ALPP: Life Technologies and Expression Analysis (LTEA) Assay for Alkaline Phosphatase, Placental (ALPP) gene using HepaRG (AID 2283468); settings: mRNA level, 48 h; actives raise or lower the signal
# Procedure, shortened: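 HepaRG cells plated 48 h, then exposed in duplicate for 48 h in serum-free induction medium to 8-point half-log series from 100 uM in 0.5% DMSO. ALPP mRNA by TaqMan qRT-PCR, normalized to ACTB/GAPDH/POLR2A; bidirectional fit versus DMSO.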
# [15] = read-out: Bcl-2 (BAD) gene, BAD (gene 572); experiment: LTEA_HepaRG_BAD: Life Technologies and Expression Analysis (LTEA) Assay for Bcl-2 (BAD) gene using HepaRG (AID 2283469); settings: mRNA level, 48 h; actives raise or lower the signal
# Procedure, shortened: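 Activity values reflect up- or down-regulation of BAD mRNA in human HepaRG hepatic cells treated 48 h in serum-free medium, with eight-point half-log dosing capped at 100 uM and 0.5% DMSO vehicle.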
# [16] = read-out: Bcl-2 (BAX) gene, BAX (gene 581); experiment: LTEA_HepaRG_BAX: Life Technologies and Expression Analysis (LTEA) Assay for Bcl-2 (BAX) gene using HepaRG (AID 2283470); settings: mRNA level, 48 h; actives raise or lower the signal
# Procedure, shortened: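 qRT-PCR read-out of BAX mRNA, normalized to three housekeeping genes, after 48 h chemical exposure of human HepaRG cells in serum-free induction medium; eight-point half-log series, top 100 uM, 0.5% DMSO vehicle; bidirectional fit versus DMSO.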
# [17] = read-out: adenosine kinase (ADK) gene, ADK (gene 132); experiment: LTEA_HepaRG_ADK: Life Technologies and Expression Analysis (LTEA) Assay for adenosine kinase (ADK) gene using HepaRG (AID 2283471); settings: mRNA level, 48 h; actives raise or lower the signal
# Procedure, shortened: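 Following 48 h exposure of HepaRG cells in 0.5% DMSO (top concentration 100 uM, duplicate wells), ADK mRNA induction or suppression was measured by qRT-PCR, normalised to ACTB/GAPDH/POLR2A, and fitted bidirectionally relative to vehicle.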
# [18] = read-out: Alpha-fetoprotein (AFP) gene, AFP (gene 174); experiment: LTEA_HepaRG_AFP: Life Technologies and Expression Analysis (LTEA) Assay for Alpha-fetoprotein (AFP) gene using HepaRG (AID 2283472); settings: mRNA level, 48 h; actives raise or lower the signal
# Procedure, shortened: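 qRT-PCR (Fluidigm TaqMan) readout of AFP transcript, normalized to three housekeeping genes, fitted bidirectionally against 0.5% DMSO baseline. HepaRG cells received chemicals for 48 h in serum-free induction medium, top concentration 100 uM, half-log steps.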
# [19] = CEETOX_H295R_TESTO: CeeTox H295R High-throughput Steroidogenesis Assay for Testosterone (TESTO) (AID 2283457); settings: actives raise or lower the signal
# Procedure, shortened: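 H295R adrenal cells, passage ≤10, exposed to chemicals for 48 h. Testosterone in medium measured by MTBE extraction and HPLC-MS/MS against a 7-point standard curve. Bidirectional fit versus DMSO; MTT viability checked in the same wells.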
# [20] = read-out: Peroxisomal acyl-coenzyme A oxidase 1 (ACOX1) gene, ACOX1 (gene 51); experiment: LTEA_HepaRG_ACOX1: Life Technologies and Expression Analysis (LTEA) Assay for Peroxisomal acyl-coenzyme A oxidase 1 (ACOX1) gene using HepaRG (AID 2283467); settings: mRNA level, 48 h; actives raise or lower the signal
# Procedure, shortened: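 Human HepaRG hepatic cultures, 48 h treatment with test chemicals up to 100 uM. ACOX1 expression read by qRT-PCR relative to 0.5% DMSO vehicle.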
# Sequence of Broad substrate specificity ATP-binding cassette transporter ABCG2 (Homo sapiens) (Q9UNQ0 whole entry, looked up): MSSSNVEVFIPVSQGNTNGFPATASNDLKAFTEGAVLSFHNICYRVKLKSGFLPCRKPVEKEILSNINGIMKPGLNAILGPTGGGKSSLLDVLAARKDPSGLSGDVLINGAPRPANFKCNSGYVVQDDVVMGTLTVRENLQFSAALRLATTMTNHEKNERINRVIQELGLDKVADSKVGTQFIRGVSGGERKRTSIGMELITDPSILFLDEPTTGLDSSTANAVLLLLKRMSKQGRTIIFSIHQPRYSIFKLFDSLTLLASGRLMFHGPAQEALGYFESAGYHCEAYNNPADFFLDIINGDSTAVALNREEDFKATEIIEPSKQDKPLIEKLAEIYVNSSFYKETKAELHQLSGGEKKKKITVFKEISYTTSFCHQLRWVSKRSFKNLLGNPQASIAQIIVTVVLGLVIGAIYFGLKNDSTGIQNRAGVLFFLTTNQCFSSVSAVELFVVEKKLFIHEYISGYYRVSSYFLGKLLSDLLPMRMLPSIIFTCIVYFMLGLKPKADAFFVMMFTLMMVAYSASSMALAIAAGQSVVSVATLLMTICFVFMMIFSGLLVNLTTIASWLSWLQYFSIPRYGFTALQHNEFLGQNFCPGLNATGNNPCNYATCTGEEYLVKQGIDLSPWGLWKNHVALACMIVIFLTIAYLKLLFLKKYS
smiles,measurement,setting,value
O=C(Nc1ccccc1)Nc1cnns1,AC50,[1],73.5 µM (active)
same,AC50,[2],73.6 µM (active)
same,outcome,[3],inactive
same,outcome,[4],inactive
same,outcome,[5],inactive
same,outcome,[6],inactive
same,outcome,[7],inactive
same,outcome,[8],inactive
same,AC50,[9],78.6 µM (active)
same,AC50,[10],63.6 µM (active)
same,AC50,[11],89.5 µM (active)
same,outcome,[12],inactive
same,outcome,[13],inactive
same,AC50,[14],78.6 µM (active)
same,outcome,[15],inactive
same,outcome,[16],inactive
same,outcome,[17],inactive
same,AC50,[18],76.2 µM (active)
ClC1C(Cl)C(Cl)C(Cl)C(Cl)C1Cl (centres undefined),outcome,[1],inactive
same,AC50,[2],27.3 µM (active) and 19.9 µM (active)
same,outcome,[3],inactive
same,outcome,[4],inactive
same,outcome,[5],inactive
same,outcome,[6],inactive
same,AC50,[7],1.54 µM (active) and 4.45 µM (active)
same,outcome,[8],inactive
same,outcome,[9],inactive
same,outcome,[10],inactive
same,AC50,[11],3.62 µM (active)
same,AC50,[12],3.28 µM (active)
same,outcome,[12],inactive
same,outcome,[13],inactive
same,outcome,[14],inactive
same,outcome,[15],inactive
same,outcome,[16],inactive
same,outcome,[17],inactive
same,AC50,[18],19.5 µM (active)
same,outcome,[18],inactive
CCC(C)(C)C(=O)OC1=C(c2ccc(Cl)cc2Cl)C(=O)OC12CCCCC2,AC50,[1],66.4 µM (active)
same,AC50,[2],50 µM (active)
same,outcome,[3],inactive
same,outcome,[4],inactive
same,outcome,[19],inactive
same,outcome,[5],inactive
same,outcome,[6],inactive
same,outcome,[7],inactive
same,outcome,[8],inactive
same,outcome,[9],inactive
same,AC50,[10],20.7 µM (active)
same,outcome,[11],inactive
same,outcome,[12],inactive
same,outcome,[13],inactive
same,outcome,[14],inactive
same,outcome,[15],inactive
same,outcome,[16],inactive
same,outcome,[17],inactive
same,outcome,[18],inactive
CC1(C)C(C=C(Cl)Cl)C1C(=O)OC(C#N)c1ccc(F)c(Oc2ccccc2)c1 (centres undefined),outcome,[1],inactive
same,AC50,[2],37.7 µM (active)
same,outcome,[3],inactive
same,outcome,[4],inactive
same,outcome,[5],inactive
same,outcome,[6],inactive
same,AC50,[7],24.5 µM (active)
same,outcome,[8],inactive
same,outcome,[9],inactive
same,outcome,[10],inactive
same,AC50,[11],50 µM (active)
same,AC50,[12],21.4 µM (active)
same,outcome,[13],inactive
same,outcome,[20],inactive
same,outcome,[14],inactive
same,outcome,[15],inactive
same,outcome,[16],inactive
same,outcome,[17],inactive
same,outcome,[18],inactive
COP(=S)(OC)Oc1ccc([N+](=O)[O-])cc1,outcome,[1],inactive
same,AC50,[2],44.2 µM (active)
same,outcome,[3],inactive
same,outcome,[4],inactive
same,outcome,[5],inactive
same,outcome,[6],inactive
same,outcome,[7],inactive
same,outcome,[8],inactive
same,outcome,[9],inactive
same,outcome,[10],inactive
same,outcome,[11],inactive
same,outcome,[12],inactive
same,outcome,[13],inactive
same,outcome,[14],inactive
same,outcome,[15],inactive
same,outcome,[16],inactive
same,outcome,[17],inactive
same,outcome,[18],inactive
